Structures are written as SMILES. In all, about 350,000 compounds went through this assay and about 5,500 (1.6%) were called active.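 Rule for the calls: active = significant combined selectivity score with lowered wild-type GFP, culture density cut under 30%, mutant RFP and density less affected; inactive = any of these conditions unmet.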 The list comes from a sample in which actives are over-represented; it also holds similar structures and randomly drawn compounds.

The experiment is described as follows: GFP drop in mixed WT/humanized-ribosome E. coli culture – GFP/RFP fluorescence, OD600, single point, bacterial rRNA inhibitor project, primary screen (AID 720706). The note with it: E. coli WT GFP vs humanized-ribosome RFP mutants, 24 h; GFP signal change (wild-type ribosome): stronger effect = lower value, DMSO median 0, no signal -100; OD600 change: measured here: OD600 growth, DMSO median 0, no signal -100; RFP signal change: measured here: RFP humanized mutant strains, DMSO median 0, no signal -100, concentration not given here.
With `O=C(CSc1nnnn1-c1ccc(O)cc1)c1ccc(F)cc1`, the GFP signal change (wild-type ribosome) is -23.8% (inactive), the OD600 change was -18.1% and the RFP signal change came out at -2.43%.

`C[C@@H]1CCCCO[C@H](CN(C)C(=O)Nc2ccccc2)[C@H](C)CN([C@@H](C)CO)C(=O)c2cc(N(C)C)ccc2O1`: the GFP signal change (wild-type ribosome) is -1.6% (inactive), the OD600 change is 2.72% and the RFP signal change is -1.91%.

Consider `COc1ccc2c3c(n(C)c2c1)[C@H](CO)N(C(C)=O)CC31CN(Cc2ccc(Cl)cc2)C1`, for which the GFP signal change (wild-type ribosome) was -5.13% (inactive), the OD600 change was -14.3% and the RFP signal change was 1.56%.

Regarding `CCOC(=O)C(=Cc1ccccc1)C(=O)c1ccccc1`, the GFP signal change (wild-type ribosome) was -45.9% (active), the OD600 change is -44.3% and the RFP signal change amounted to -8.34%.

As for `C[C@@H]1CN([C@@H](C)CO)S(=O)(=O)c2ccc(-c3ccc(F)cc3)cc2O[C@H]1CN(C)C(=O)c1ccccc1F`, the GFP signal change (wild-type ribosome) was -8.04% (inactive), the OD600 change turned out to be -21% and the RFP signal change is -3.3%.

As to `Cc1ccc(Cn2nnc3c(=O)[nH]c(C4CCN(S(=O)(=O)/C=C/c5ccccc5)CC4)nc32)cc1`, the GFP signal change (wild-type ribosome) was -1.02% (inactive), the OD600 change was -8.59% and the RFP signal change was 5.14%.

As to `CCOc1ccc2nc(C(=O)N3CCCC(C)C3)sc2c1` (stereo not drawn), the GFP signal change (wild-type ribosome) was -6.88% (inactive), the OD600 change was found to be -10.3% and the RFP signal change amounted to -0.532%.

In the case of `CNS(=O)(=O)c1cccc(C(=O)OCC(=O)N2c3ccccc3NC(=O)C2(C)C)c1`, the GFP signal change (wild-type ribosome) is -0.594% (inactive), the OD600 change was 2.51% and the RFP signal change was -1.67%.

`COc1ccccc1N1CCN(Cc2ccc(OC)c3ccccc23)CC1`: the GFP signal change (wild-type ribosome) was -21.9% (active), the OD600 change is -8.32% and the RFP signal change was -3.95%.

In the case of `C[C@H](CO)N1C[C@H](C)[C@@H](CN(C)S(=O)(=O)c2ccc(Cl)cc2)Oc2ccc(NS(=O)(=O)c3cccs3)cc2CC1=O`, the GFP signal change (wild-type ribosome) is -3.83% (inactive), the OD600 change was -15.4% and the RFP signal change was 2.4%.

Turning to `COCCCNC(=O)/C=C/c1ccc(OCc2c(F)cccc2Cl)cc1`, the GFP signal change (wild-type ribosome) is -4.38% (inactive), the OD600 change is -2.58% and the RFP signal change stood at -3.12%.

Take `CCC(=O)N1[C@@H](CO)[C@@H](c2ccccc2)C12CN(C(=O)c1cnccn1)C2`: the GFP signal change (wild-type ribosome) was -1.97% (inactive), the OD600 change was -9.38% and the RFP signal change stood at 1.42%.

As for `Cc1ccc(C(=O)NCC(=O)OCC(=O)Nc2cccc(S(=O)(=O)N3CCCC3)c2)cc1C`, the GFP signal change (wild-type ribosome) was -20.9% (active), the OD600 change was -2.78% and the RFP signal change is -2.48%.

For the molecule `Cc1cc2c(cc1C)[n+](C)cn2CC(O)COCC1CC=CCC1` (stereo not drawn), the GFP signal change (wild-type ribosome) is -29.3% (active), the OD600 change was -16.1% and the RFP signal change was determined as 3.07%.

`COc1ccccc1NC(=O)N[C@H]1CC[C@H](CCNS(=O)(=O)c2ccc(Cl)cc2)O[C@H]1CO`: the GFP signal change (wild-type ribosome) is -12.2% (inactive), the OD600 change is -10.8% and the RFP signal change was 7.75%.

`COc1cccc(S(=O)(=O)N2C[C@H](O)COC[C@H]3O[C@@H](CC(=O)N4CCN(c5ccccc5)CC4)CC[C@@H]32)c1`: the GFP signal change (wild-type ribosome) is -6.4% (inactive), the OD600 change turned out to be -3.12% and the RFP signal change is 2.98%.

On to `C[C@H]1CCCCO[C@H](CN(C)Cc2ccccc2)[C@@H](C)CN([C@@H](C)CO)C(=O)c2cc(NS(C)(=O)=O)ccc2O1`, for which the GFP signal change (wild-type ribosome) was 2.67% (inactive), the OD600 change was 3.64% and the RFP signal change is -3.91%.

For `CC(C)NC(=O)N1CCCCN2[C@H](CO)[C@H](c3ccc(C#C[C@H](C)O)cc3)[C@H]2C1`, the GFP signal change (wild-type ribosome) is 5.37% (inactive), the OD600 change was 11.9% and the RFP signal change was determined as 2.67%.

Regarding `CCOC(=O)C1(C)NC(c2ccco2)C2C(=O)N(c3ccccc3)C(=O)C21` (stereo not drawn), the GFP signal change (wild-type ribosome) was 7.82% (inactive), the OD600 change turned out to be 18.6% and the RFP signal change was 3.41%.

Regarding `COc1ccc(NC(=O)CN(Cc2ccccc2)S(C)(=O)=O)cc1OC`, the GFP signal change (wild-type ribosome) was 7.38% (inactive), the OD600 change was 3.04% and the RFP signal change was 2.82%.

Consider `S=C(Nc1ccc(Br)cc1Cl)N1CCC2(CC1)OCCO2`, for which the GFP signal change (wild-type ribosome) was -18.4% (inactive), the OD600 change is -20.4% and the RFP signal change is -6.29%.

Turning to `CN(C)CC#Cc1ccc([C@@H]2[C@H](CO)N3CCCCN(C(=O)NC4CCCC4)C[C@@H]23)cc1`, the GFP signal change (wild-type ribosome) is 5.92% (inactive), the OD600 change is 4.22% and the RFP signal change was 0.0255%.

Take `O=C(COc1ccc(Cl)cc1Cl)N/N=C/c1ccccn1`: the GFP signal change (wild-type ribosome) was -7.74% (inactive), the OD600 change came to -28.8% and the RFP signal change was determined as 0.0022%.

Turning to `CCNC(=O)[C@@H]1[C@@H](CO)[C@@H]2Cn3c(ccc(-c4ccncc4)c3=O)[C@@H]2N1Cc1cc(F)ccc1F`, the GFP signal change (wild-type ribosome) was 2.37% (inactive), the OD600 change was 8.82% and the RFP signal change was found to be 1.07%.

On to `COc1cccc(C(=O)c2cc3ccc(O)cc3oc2=O)c1`, for which the GFP signal change (wild-type ribosome) was -30.5% (active), the OD600 change is -15% and the RFP signal change was 1.31%.

On to `O=C(NCc1nnc(SCC(=O)N2CCCCCC2)o1)c1ccc(F)cc1`, for which the GFP signal change (wild-type ribosome) is 3.73% (inactive), the OD600 change is 9.68% and the RFP signal change is 2.77%.

Consider `O=S1(=O)CC(N2CCN(Cc3ccccc3F)CC2)CN1Cc1cn(Cc2cccc(C(F)(F)F)c2)nn1` (stereo not drawn), for which the GFP signal change (wild-type ribosome) is -29.5% (active), the OD600 change was -22.9% and the RFP signal change was found to be -2.53%.

As for `NNc1nc2c(Cl)cccc2s1`, the GFP signal change (wild-type ribosome) was -27.1% (active), the OD600 change is -15.6% and the RFP signal change worked out at -0.505%.

`O=C(c1cccs1)N(Cc1cc2ccccc2[nH]c1=O)CC1CCCO1` (stereo not drawn): the GFP signal change (wild-type ribosome) is -0.275% (inactive), the OD600 change was -2.27% and the RFP signal change is -1.32%.

Consider `COc1ccc(/C=C2/CCCc3ccccc3C2=O)cc1`, for which the GFP signal change (wild-type ribosome) is -37.4% (inactive), the OD600 change was -62.5% and the RFP signal change is -10.8%.

With `O=C(NCCCN1CCOCC1)c1ccc([N+](=O)[O-])cc1[N+](=O)[O-]`, the GFP signal change (wild-type ribosome) is 7.34% (inactive), the OD600 change was 6.35% and the RFP signal change was -0.35%.

The values above are taken from PubChem BioAssay AID720706 (Broad Institute, 2013).
